Screen size: about 5,500 compounds; about 2,000 (36%) were called active. Inconclusive results (about 18%) are left out. Cut-off read from the data, not from the text of the source: active = normalized growth mostly below about 0.91 (no sharp cut-off); inconclusive = no clear call, values can overlap the other calls; inactive = mostly above about 0.92. Some of the results follow. Where a SMILES comes first, the peptide text is derived from it. Bridges are numbered along the chain shown (N, C = ends). [ ]: non-standard residue; d: D form. The star is where a group is joined. Octanoyl(6-Me) = CCC(C)CCCCC(=O)*; Dab = NCC[CH](N)C(=O)O
Assay: chemical genetic growth profiling, strain panel (AID 1159580);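 note: tested at 20 µM; growth read once vehicle control cultures reached saturation at 30 °C; 1 = growth at the plate median or of vehicle wells; lower values mean less growth of the strain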
Settings: growth OD

Measured: normalized growth

CCC(C)CCCCC(=O)NC(CCN)C(=O)NC(C(=O)NC(CCN)C(=O)NC1CCNC(=O)C(C(C)O)NC(=O)C(CCN)NC(=O)C(CCN)NC(=O)C(CC(C)C)NC(=O)C(Cc2ccccc2)NC(=O)C(CCN)NC1=O)C(C)O (configuration not stated) ({Octanoyl(6-Me)}-[Dab]T[Dab][Dab][Dab]FL[Dab][Dab]T; lactam 4-C; configuration not given here)
inactive: S. cerevisiae deletion strains, locus YJR075W, strain HOC1, active compounds read low 0.997 | S. cerevisiae deletion strains, locus YKL009W, strain mrt4, active compounds read low 0.99 | S. cerevisiae deletion strains, locus YKL068W, active compounds read low 1 | S. cerevisiae deletion strains, locus YKL085W, strain MDH1 (second series), active compounds read low 0.998 | S. cerevisiae deletion strains, locus YKL085W, strain MDH1, active compounds read low 0.998 | S. cerevisiae deletion strains, locus YKL160W, strain elf1, active compounds read low 0.97 | S. cerevisiae deletion strains, locus YKL190W, strain CNB1, active compounds read low 0.991 | S. cerevisiae deletion strains, locus YKR001C, strain vps1, active compounds read low 0.987 | S. cerevisiae deletion strains, locus YKR026C, strain gcn3, active compounds read low 1 | S. cerevisiae deletion strains, locus YKR091W, strain srl3, active compounds read low 1.01 | S. cerevisiae deletion strains, locus YLL001W, strain dnm1, active compounds read low 0.989 | S. cerevisiae deletion strains, locus YLL026W, active compounds read low 1.02 | S. cerevisiae deletion strains, locus YLL041C, strain sdh2, active compounds read low 0.995 | S. cerevisiae deletion strains, locus YLR027C, strain aat2, active compounds read low 0.988 | S. cerevisiae deletion strains, locus YLR039C, strain RIC1, active compounds read low 1.04 | S. cerevisiae deletion strains, locus YLR058C, strain SHM2, active compounds read low 1 | S. cerevisiae deletion strains, locus YLR102C, strain apc9, active compounds read low 1.01 | S. cerevisiae deletion strains, locus YLR113W, strain HOG1, active compounds read low 0.986 | S. cerevisiae deletion strains, locus YLR221C, strain rsa3, active compounds read low 0.988 | S. cerevisiae deletion strains, locus YLR258W, strain gsy2, active compounds read low 0.978 | S. cerevisiae deletion strains, locus YLR262C, strain YPT6 (second series), active compounds read low 1.04 | S. cerevisiae deletion strains, locus YLR262C, strain YPT6, active compounds read low 1.05 | S. cerevisiae deletion strains, locus YLR268W, strain sec22, active compounds read low 1.05 | S. cerevisiae deletion strains, locus YLR320W, strain mms22, active compounds read low 0.957 | S. cerevisiae deletion strains, locus YLR330W, strain CHS5, active compounds read low 1 | S. cerevisiae deletion strains, locus YLR342W, strain FKS1 (second series), active compounds read low 0.95 | S. cerevisiae deletion strains, locus YLR342W, strain FKS1, active compounds read low 0.995 | S. cerevisiae deletion strains, locus YLR357W, strain rsc2, active compounds read low 0.968 | S. cerevisiae deletion strains, locus YLR370C, strain arc18, active compounds read low 0.979 | S. cerevisiae deletion strains, locus YLR371W, strain rom2, active compounds read low 1.01 | S. cerevisiae deletion strains, locus YLR384C, strain iki3, active compounds read low 0.981 | S. cerevisiae deletion strains, locus YLR418C, strain cdc73, active compounds read low 1.02 | S. cerevisiae deletion strains, locus YML016C, strain PPZ1, active compounds read low 0.992 | S. cerevisiae deletion strains, locus YML032C, strain rad52, active compounds read low 1.02 | S. cerevisiae deletion strains, locus YML120C, strain ndi1, active compounds read low 0.985 | S. cerevisiae deletion strains, locus YML124C, strain tub3, active compounds read low 1.01 | S. cerevisiae deletion strains, locus YMR058W, strain fet3, active compounds read low 0.984 | S. cerevisiae deletion strains, locus YMR078C, strain ctf18, active compounds read low 1.01 | S. cerevisiae deletion strains, locus YMR125W, strain sto1, active compounds read low 0.993 | S. cerevisiae deletion strains, locus YMR129W, active compounds read low 1 | S. cerevisiae deletion strains, locus YMR205C, strain PFK2, active compounds read low 0.957 | S. cerevisiae deletion strains, locus YMR223W, strain ubp8, active compounds read low 0.975 | S. cerevisiae deletion strains, locus YMR231W, strain pep5, active compounds read low 1 | S. cerevisiae deletion strains, locus YMR263W, strain SAP30, active compounds read low 1.02 | S. cerevisiae deletion strains, locus YMR307W, strain GAS1, active compounds read low 0.984 | S. cerevisiae deletion strains, locus YNL067W, strain RPL9B, active compounds read low 1.01 | S. cerevisiae deletion strains, locus YNL071W, strain lat1, active compounds read low 1.02 | S. cerevisiae deletion strains, locus YNL128W, strain TEP1, active compounds read low 0.982 | S. cerevisiae deletion strains, locus YNL153C, strain GIM3, active compounds read low 1.02 | S. cerevisiae deletion strains, locus YNL183C, strain NPR1, active compounds read low 0.944 | S. cerevisiae deletion strains, locus YNL209W, strain ssb2, active compounds read low 1 | S. cerevisiae deletion strains, locus YNL233W, strain BNI4, active compounds read low 0.992 | S. cerevisiae deletion strains, locus YNL248C, strain rpa49, active compounds read low 0.989 | S. cerevisiae deletion strains, locus YNL250W, strain rad50, active compounds read low 0.996 | S. cerevisiae deletion strains, locus YNL271C, strain bni1, active compounds read low 1.01 | S. cerevisiae deletion strains, locus YNL298W, strain CLA4, active compounds read low 0.997 | S. cerevisiae deletion strains, locus YNL307C, strain MCK1, active compounds read low 1.01 | S. cerevisiae deletion strains, locus YNL322C, strain KRE1 (second series), active compounds read low 0.976 | S. cerevisiae deletion strains, locus YNL322C, strain KRE1, active compounds read low 0.991 | S. cerevisiae deletion strains, locus YNR049C, strain mso1, active compounds read low 0.997 | S. cerevisiae deletion strains, locus YNR052C, strain pop2, active compounds read low 0.979 | S. cerevisiae deletion strains, locus YOL006C, strain TOP1, active compounds read low 0.992 | S. cerevisiae deletion strains, locus YOL012C, strain htz1 1.19 | S. cerevisiae deletion strains, locus YOL147C, strain pex11, active compounds read low 1.01 | S. cerevisiae deletion strains, locus YOR001W, strain rrp6, active compounds read low 0.97 | S. cerevisiae deletion strains, locus YOR061W, strain CKA2, active compounds read low 0.991 | S. cerevisiae deletion strains, locus YOR069W, strain VPS5, active compounds read low 1 | S. cerevisiae deletion strains, locus YOR070C, strain gyp1, active compounds read low 0.995 | S. cerevisiae deletion strains, locus YOR080W, strain dia2, active compounds read low 0.991 | S. cerevisiae deletion strains, locus YOR083W, strain WHI5, active compounds read low 0.97 | S. cerevisiae deletion strains, locus YOR106W, strain vam3, active compounds read low 0.987 | S. cerevisiae deletion strains, locus YOR136W, strain idh2, active compounds read low 1 | S. cerevisiae deletion strains, locus YOR144C, strain elg1, active compounds read low 1 | S. cerevisiae deletion strains, locus YOR184W, strain ser1, active compounds read low 1.01 | S. cerevisiae deletion strains, locus YOR231W, strain MKK1, active compounds read low 0.978 | S. cerevisiae deletion strains, locus YOR265W, strain rbl2, active compounds read low 0.986 | S. cerevisiae deletion strains, locus YOR270C, strain vph1, active compounds read low 0.963 | S. cerevisiae deletion strains, locus YOR290C, strain snf2, active compounds read low 0.963 | S. cerevisiae deletion strains, locus YOR316C, strain cot1, active compounds read low 1 | S. cerevisiae deletion strains, locus YPL051W, strain arl3, active compounds read low 0.963 | S. cerevisiae deletion strains, locus YPL055C, strain LGE1, active compounds read low 0.994 | S. cerevisiae deletion strains, locus YPL078C, strain atp4, active compounds read low 0.972 | S. cerevisiae deletion strains, locus YPL106C, strain sse1, active compounds read low 0.956 | S. cerevisiae deletion strains, locus YPL240C, strain hsp82, active compounds read low 0.981 | S. cerevisiae deletion strains, locus YPL241C, strain CIN2, active compounds read low 1 | S. cerevisiae deletion strains, locus YPL256C, strain CLN2, active compounds read low 0.994 | S. cerevisiae deletion strains, locus YPR119W, strain clb2, active compounds read low 0.999 | S. cerevisiae deletion strains, locus YPR141C, strain kar3, active compounds read low 1.01 | S. cerevisiae deletion strains, locus YPR163C, strain tif3, active compounds read low 1.02 | S. cerevisiae deletion strains, locus YPR167C, strain met16, active compounds read low 1 | S. cerevisiae deletion strains, strain wtn01, active compounds read low 1.01 | S. cerevisiae strains, strain wild type, active compounds read low 0.99

From PubChem BioAssay AID1159580 (chemical genetic matrix, 2015)
